What was measured:
[1] = target: Serine/threonine-protein kinase PAK 6 (Homo sapiens) (UniProt Q9NQU5); conditions: at 1 µM;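 note: values are mean percent inhibition of PAK6 kinase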
[2] = test system: Tyrosine-protein kinase ABL1 (Homo sapiens), P00519 [E255K]; conditions: at 0.1 µM
[3] = test system: Tyrosine-protein kinase ABL1 (Homo sapiens), P00519 [E255K]; conditions: at 1 µM
[4] = test system: Tyrosine-protein kinase ABL1 (Homo sapiens), P00519 [H396P]; conditions: at 0.1 µM
[5] = test system: Tyrosine-protein kinase ABL1 (Homo sapiens), P00519 [H396P]; conditions: at 1 µM
[6] = test system: Tyrosine-protein kinase ABL1 (Homo sapiens), P00519 [M351T]; conditions: at 0.1 µM
[7] = test system: Tyrosine-protein kinase ABL1 (Homo sapiens), P00519 [M351T]; conditions: at 1 µM
[8] = test system: Tyrosine-protein kinase ABL1 (Homo sapiens), P00519 [Q252H]; conditions: at 0.1 µM
[9] = test system: Tyrosine-protein kinase ABL1 (Homo sapiens), P00519 [Q252H]; conditions: at 1 µM
[10] = test system: Tyrosine-protein kinase ABL1 (Homo sapiens), P00519 [T315I]; conditions: at 0.1 µM

Chain of Serine/threonine-protein kinase PAK 6 (Homo sapiens) (Q9NQU5 whole entry, looked up): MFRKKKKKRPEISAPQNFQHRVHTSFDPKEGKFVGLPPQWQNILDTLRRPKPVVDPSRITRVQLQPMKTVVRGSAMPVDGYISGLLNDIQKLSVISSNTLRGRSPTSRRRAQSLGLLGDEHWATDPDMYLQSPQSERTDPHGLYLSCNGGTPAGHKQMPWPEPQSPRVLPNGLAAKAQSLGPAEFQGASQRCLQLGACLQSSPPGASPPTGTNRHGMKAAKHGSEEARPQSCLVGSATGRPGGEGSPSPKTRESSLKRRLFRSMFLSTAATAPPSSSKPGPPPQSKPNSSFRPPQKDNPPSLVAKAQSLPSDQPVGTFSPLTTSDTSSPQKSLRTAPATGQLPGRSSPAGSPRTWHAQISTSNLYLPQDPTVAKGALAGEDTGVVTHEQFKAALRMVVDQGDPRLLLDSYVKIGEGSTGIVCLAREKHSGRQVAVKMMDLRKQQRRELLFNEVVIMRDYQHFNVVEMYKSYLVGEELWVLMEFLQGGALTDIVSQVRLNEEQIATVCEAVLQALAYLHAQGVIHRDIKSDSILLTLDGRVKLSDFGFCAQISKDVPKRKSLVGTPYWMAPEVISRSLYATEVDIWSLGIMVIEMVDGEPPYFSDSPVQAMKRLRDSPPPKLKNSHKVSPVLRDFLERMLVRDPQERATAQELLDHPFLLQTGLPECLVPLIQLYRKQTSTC

Compound	inhibition [1] [%]	inhibition [2] [%]	inhibition [3] [%]	inhibition [4] [%]	inhibition [5] [%]	inhibition [6] [%]	inhibition [7] [%]	inhibition [8] [%]	inhibition [9] [%]	inhibition [10] [%]
CS(=O)(=O)CCNCc1ccc(-c2ccc3ncnc(Nc4ccc(OCc5ccccc5)c(Br)c4)c3c2)o1	-7.5	1.35	2.28	4.48	4.61	0.99	2.04	3.94	4.09	1.53
O=C(Nc1n[nH]c2cc(-c3ccccc3)ccc12)C1CC1	-4.61	10.5	46.5	20.2	67.5	19.3	68.6	14	48.4	36.3
CNC(=O)c1cncc(/C=C/c2c(C)cccc2C)c1	2.54	8.21	50.1	17.2	61.5	16.9	63.8	14.5	60.2	1.83
COc1ccc2cc(-c3c(-c4ccncc4)nc(-c4ccc([S+](C)[O-])cc4C)n3C)ccc2c1 (stereo not given)	1.24	-1.36	5.96	2.45	17.6	2.12	19.8	2.32	18	9.26
O=C(NCC1CC1)c1ccc(-c2cccc(C(=O)NC3CC3)c2)cc1	8.38	2.4	3.09	3.44	3.43	2.14	4.08	2.78	4.27	2.52
Fc1ccc(-c2c(-c3ccncc3)nc3n2CCS3)cc1	-5.03	1.44	4.74	2.06	3.54	-0.24	5.03	1.69	4.11	0.05
COc1cc(N2CCN(C(C)C)CC2)ccc1Nc1nc(Nc2ccc(F)cc2C(=O)NC[C@@H](O)CO)c2cc[nH]c2n1	-2.37	1.32	5.35	2.98	5.65	3.03	5.84	3.53	4.72	2.48
Cc1ccc(NC(=O)c2ccoc2)cc1-c1ccc(C(=O)NCC2CC2)cc1	-2.77	1.13	-0.37	3.08	2.07	0.71	1.82	2.29	0.64	2.05
Fc1ccc(-c2ncn(CCCN3CCOCC3)c2-c2ccncc2)cc1	-7.59	0.23	0.13	0.23	-0.46	-2.27	1.4	-1.12	-0.09	-1.3
NC(=O)Cc1ccccc1Oc1nccc(-c2c(-c3ccc(F)cc3)ncn2C2CCNCC2)n1	-1.76	0.8	2.45	0.08	-2.39	-1.54	-1.6	2.24	1.77	1.47
FC(F)(F)c1cccc(Nc2nccc(-c3cnn4nc(-c5ccccc5)ccc34)n2)c1	-5.84	0.92	2.38	-0.38	4.75	-1.63	2.9	1.86	5.75	-0.65
COc1cc2ncn(-c3cc(OCCc4ccccc4)c(C(N)=O)s3)c2cc1OC	-0.86	-1.76	6.39	2.33	10.4	-0.05	11.6	0.95	10.7	1.49
CCS(=O)(=O)c1ccc(OC)c(Nc2ncc(-c3ccccc3Cl)o2)c1	0.05	2.3	16.3	5.27	23.2	5.47	22	5.67	26.3	3.23
CCc1nccc2c1nc(-c1nonc1N)n2CC	-8.78	-0.36	0.91	1.08	1.44	-0.68	3.2	0.51	3.64	-0.7
Nc1nccc(-c2c(-c3ccc(F)cc3)ncn2C2CCC(O)CC2)n1 (stereo not given)	-1.54	2.5	16.9	3.86	33.6	7.44	36.6	5.19	33.9	6.26
NC(=O)c1cc(-c2ccncc2)cc(-c2ccccc2)c1N	-5.82	4.33	30.6	9.63	39.4	5.03	36.6	9.54	38.8	4.26
CN(C)CCOc1ccc(-c2cc(-c3ccc4c(c3)CCC4=NO)c(-c3ccncc3)o2)cc1	1.93	-1.95	7.95	1.96	20.9	3.15	19.9	4.54	34.5	1.35

Compound	inhibition [1] [%]	inhibition [2] [%]	inhibition [3] [%]	inhibition [4] [%]	inhibition [5] [%]	inhibition [6] [%]	inhibition [7] [%]	inhibition [8] [%]	inhibition [9] [%]	inhibition [10] [%]
c1ccc(-c2n[nH]cc2-c2ccnc(-c3ccc(OCCN4CCOCC4)cc3)c2)nc1	3.66	9.49	47.8	19.5	70.9	22.1	69.1	11.9	51.8	1.78
Fc1ccc(-c2ncn(C3CCNCC3)c2-c2ccnc(Oc3ccc(Oc4ccccc4)cc3)n2)cc1	-1.92	1.84	2.14	2.93	3.2	-0.2	0.05	1.63	2.88	0.61
O=C(Nc1n[nH]c2cc(-c3cc(F)ccc3F)ccc12)C1CC1	-0.43	8.07	31.4	13.8	52.2	13	53.8	8.73	35.5	23.3
CN(c1ccc(NC(=O)Nc2c(Cl)cccc2Cl)cc1)c1ccnc(Nc2cccc(CS(C)(=O)=O)c2)n1	0.99	8.03	35.9	30	69.3	46.9	81.9	39.3	72.3	41.6
COc1cc(C)c(N(C)C(=O)CN(C)C)cc1Nc1nc(Nc2cccc(F)c2C(N)=O)c2cc[nH]c2n1	-3.09	-1.15	1.77	1.11	-0.41	0.41	-0.05	0.29	0.09	0.48
NC(=O)c1ccc(Oc2nccc(-c3c(-c4ccc(F)cc4)ncn3C3CCNCC3)n2)cc1	-4.13	2.12	3.91	5.26	5.53	-1.3	-0.09	2.63	7.69	3.03
CCC(=O)Nc1ccc(C)c(-c2ccc(C(=O)NCC3CC3)cc2)c1	-9.47	2.13	2.73	3.96	4.29	2.37	1.29	3.29	4.63	2.76
CN(C)CCCNc1nccc(-c2c(-c3ccc(F)cc3)nn3cc(C(F)(F)F)ccc23)n1	-4.04	1.96	5.43	4.54	4	4.09	3.29	3.28	5.19	1.28
COC(=O)Nc1nc2ccc(Sc3ccc(NC(=O)Nc4cc(C(F)(F)F)ccc4F)cc3)cc2[nH]1	1.21	-1.69	14.8	2.95	49.9	33.2	70.2	26.9	70.7	27.7
C[C@@H](Oc1cc(-n2cnc3ccc(OC4CCN(C)CC4)cc32)sc1C(N)=O)c1ccccc1Cl	-9.57	1.25	8.32	4.49	10.5	0.86	5.39	3.24	11	2.01
CN(C)c1ccc2c(c1)/C(=C/Nc1ccc(S(N)(=O)=O)cc1)C(=O)N2	-1.53	2.53	12.8	2.8	14.3	3.86	15.8	4	17.8	3.12
COc1cc(Nc2ncc3c(C)nc(-c4cccc(Oc5ccccc5)c4)n3n2)cc(OC)c1OC	-0.38	2.03	1.82	2.82	1.6	2.89	1.5	3.94	0.97	0.51
CCc1cccc(CC)c1/C=C/c1cncc(C(=O)NC)c1	11.5	3.61	17.5	7.45	37.4	7.15	32.1	3.16	12.1	2.72
COc1cc2ncn(-c3cc(OCc4ccccc4C(F)(F)F)c(C(C)=O)s3)c2cc1OC	-3.04	1.66	4.89	4.51	5.12	1.37	6.24	4.93	4.96	1.88
C/C(Nc1ccc(S(N)(=O)=O)cc1)=C1/C(=O)Nc2ccccc21	0.59	-1.03	3.45	0.93	7.24	3.92	14.7	2.51	13.6	1.39
c1ccc(Oc2ccc(Nc3ncc(-c4ccccc4)o3)cc2)cc1	-7.12	1.57	0.84	2.43	0.51	1.56	1.33	1.3	0.81	1.59
CCN(CC)Cc1ccc(Nc2nccc(-c3cnn4ncccc34)n2)cc1	-2.98	2.66	22.6	8.9	37.5	4.62	37.4	8.65	43.2	7.91
